Compound activity deposited in PubChem by National Center for Advancing Translational Sciences (NCATS).
Pf growth 48h = Primary qHTS for delayed death inhibitors of the malarial parasite plastid, 48 hour incubation; P. falciparum luciferase growth in erythrocytes, 48 h; Potency, µM (top dose mostly 28.7 µM), for the others: at the highest dose activity change, negative = inhibition, actives largely listed as inhibitors; actives 5.9% (n = 310,000); note: % is set by controls: 0 for no effect and ±100 for the full control effect
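Here the parasites carry a stable luciferase gene and grow inside erythrocytes in Albumax-based RPMI medium with compound for one erythrocytic cycle. Activity is scored as loss of luminescent signal.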
NS1 inh = qHTS Assay for Inhibitors of Influenza NS1 Protein Function; Potency, µM (top dose mostly 46.1 µM), without a hit: at the top dose activity, positive = more growth; actives 0.4% (n = 270,000); calls by dose curve; note: actives are rising curves; nearly all actives have a fitted effect of over 50% in size
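Growth recovery, yeast-based: influenza A NS1 expressed in S. cerevisiae causes slow growth, and suppressors are detected by OD600. The parent strain without NS1 is used as positive control.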
SARS PLpro yeast = qHTS of Yeast-based Assay for SARS-CoV PLP; actives 0.19% (n = 330,000); S. cerevisiae expressing SARS-CoV PLpro, growth rescue; Potency, µM (highest dose often 32.9 µM), for inactives: at the highest dose activity, positive = growth rescue, most hits filed as activators; calls by dose curve; note: 0% is about no effect; nearly all actives have a fitted effect of over 55% in size
RE007 growth inh = qHTS Assay for Inhibitors of the HIV-1 protein Vpr | S. pombe RE007 Vpr strain, BacTiter-Glo ATP luminescence, 24 h | Potency, µM (top dose mostly 92.2 µM), for the others: at the top dose activity change, negative = less growth, hits mostly inhibitors | actives 0.21% (n = 360,000); active = well fitted falling curve with a large enough effect; inconclusive = small, poorly fitted or top-dose-only effect; inactive = no such curve, though single readings can be large or run the other way; note: % is set by controls: 0 for no effect and ±100 for the full control effect; nearly all actives have a fitted effect of over 50% in size
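Fission yeast RE007 carrying one integrated HIV-1 vpr copy, seeded at OD 0.01 in PMG+AL medium with 23 nL pinned compound. Grown 24 h at 30 degrees; viability read by BacTiter-Glo luminescence after 5 min.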
Pf growth 96h = Primary qHTS for delayed death inhibitors of the malarial parasite plastid, 96 hour incubation | Potency, µM (highest dose often 28.7 µM), without a hit: at the highest dose activity change, negative = inhibition, actives largely listed as inhibitors | P. falciparum luciferase reporter growth, 96 h | actives 6.9% (n = 320,000); note: % is set by controls: 0 for no effect and ±100 for the full control effect
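Compounds incubated with erythrocytes infected by luciferase-expressing P. falciparum (2% hematocrit, 0.05% parasitemia final) for 96 hours, 37 C in 5% CO2. Growth inhibition scored as decreased luciferase luminescence.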
The depositor's hits bear a star; ? = inconclusive; · = not tested or not shown. This is a sample that favours compounds with a hit; in the whole collection about 9.5% have one here. Unless noted, calls come from the whole dose curve; as a rule, active = well fitted inhibition curve with a large enough effect; inconclusive = small, poorly fitted or top-dose-only effect, or another doubt; inactive = no such curve, though single readings can be large or run the other way. Potency is the fitted concentration of half-maximal effect.

SMILES | Pf growth 48h | NS1 inh | SARS PLpro yeast | RE007 growth inh | Pf growth 96h
Cc1cccc(S(=O)(=O)N(C)C[C@@H]2OCc3cnnn3CCCC(=O)N([C@@H](C)CO)C[C@@H]2C)c1 | · | · | · | -14.4% | ·
Cc1cccn2c(=O)c(-c3nnn[nH]3)cnc12 | -1.8% | · | · | · | ?
Cc1c(C(=O)N(Cc2cccc(Br)c2)C2CCS(=O)(=O)C2)oc2ccccc12 (stereo not given) | ? | -11.7% | ? | 3.4% | 13.1µM*
CC1=C(C(=O)N2CCCCCC2)CC(CC(=O)NC2CCCC2)C(=O)N1Cc1ccc(C(C)(C)C)cc1 (stereo not given) | · | · | · | -6.5% | ·
C[C@H](C(=O)c1ccncc1)c1ccccn1 | · | 3.5% | · | · | ·
COc1ccc([C@@H](Nc2ccccn2)c2cc(C(C)(C)C)cc(C(C)(C)C)c2O)cc1 | · | -0.6% | · | · | ·
Cn1c(CN2CCCC(C(=O)c3ccc4c(c3)OCO4)C2)nc2ccccc21 (stereo not given) | ? | 3.8% | 0.5% | -6.2% | 9.28µM*
COc1ccc(-c2cc3ccccc3n2CC(O)Cn2nc(C)cc2C)cc1 (stereo not given) | 2.33µM* | -40.7% | -12.1% | -19.4% | 0.2%
CCCCc1ccc(NC2=NCC(=O)N2CCc2ccccc2)cc1 | ? | -0.3% | -0.6% | -2.5% | ?
CCOC(=O)c1c(C)[nH]c(C)c1S(=O)(=O)N1CCN(c2ccc(F)cc2)CC1 | -6.5% | -3.8% | 3.4% | 12.9% | 8.28µM*
O=C(Cn1c(=O)n(Cc2ccco2)c(=O)c2c3c(sc21)CCCCC3)Nc1ccccc1 | ? | ? | -0.1% | 1.7% | 11.7µM*
Cc1cc(/C=C2/NC(=O)N(Cc3ccccc3F)C2=O)c(C)n1C | 10.4µM* | 22.6% | -9.5% | -5.8% | 10.4µM*
C/C(Cl)=C\Cn1c(O)c(N=NC(N)=S)c2cc(Br)ccc21 | 10.4µM* | -0.4% | -4.2% | 0.3% | ?
O=c1c2c3c(sc2n(CCN2CCCC2)c(=O)n1Cc1ccco1)CCCCC3 | ? | ? | 2.0% | -7.1% | 4.1%
COc1ccc(-n2c(SC(C)C(=O)Nc3ncc(Cl)cc3Cl)nc3ccccc32)cc1 (stereo not given) | 10.4µM* | 19.1% | 1.0% | 7.1% | ?
COc1ccc(Cl)cc1NC(=S)NCc1ccc(S(N)(=O)=O)cc1 | 18.6% | -0.5% | -0.4% | -5.3% | 11.7µM*
CC(C)C(=O)Nc1nnc(SCC(=O)NC2CCCC2)s1 | -1.7% | 11.4% | -3.7% | 5.0% | 5.7%
COc1cccc(C(=O)NC2CCCC2)c1 | 13.8% | 4.8% | 0.2% | -0.1% | 4.65µM*
Cc1ccc2c(c1)c1c(n2CC(O)CNC(CO)(CO)CO)CCCC1 (stereo not given) | · | 1.9% | 5.0% | 3.4% | 18.7%
Cc1ccc(NC(=O)c2cc(S(=O)(=O)N3CCc4ccccc43)cn2C)cc1C | ? | 19.7% | -13.2% | -0.6% | -0.6%
Cc1sc2nc(C3CC3)nc(SCC(=O)N3c4ccccc4CC3C)c2c1C (stereo not given) | ? | 3.3% | -3.6% | 16.6% | 47.9%
CC(C)n1c2ccccc2c2cc([N+](=O)[O-])ccc21 | ? | -3.5% | 10.5% | -0.6% | 4.65µM*
Cc1cc(NC(=O)COc2cccc([N+](=O)[O-])c2)no1 | 1.65µM* | 23.7% | 2.7% | -3.0% | -29.1%
COc1cccc(N2CC(C(=O)Nc3c(C(N)=O)oc4ccccc34)CC2=O)c1 (stereo not given) | ? | · | -2.3% | 1.4% | -5.5%
O=C(CCC(=O)Nc1cccc(C(F)(F)F)c1)NCC1CCCO1 (stereo not given) | 14.4% | 24.1% | -1.0% | -0.3% | 4.2%
CN(C)/C=C1\N=C(c2ccccc2)OC1=O | 27.4% | · | -5.8% | -13.2% | 34.5%
CCN(CC)CCCNC1=C(Cl)C(=O)c2ccccc2C1=O | ? | -8.7% | -1.4% | ? | ?
CC1(C(=O)N2CCC(CO)(Cc3cccc(C(F)(F)F)c3)CC2)CC1 | 20.9% | 16.3% | 0.4% | -12.6% | 16.5µM*
